A short description of assay [1]: NTR1-driven beta-arrestin-GFP spot formation – imaging, U2OS cells, high content, primary screen (AID 493036).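 As to activation: 0% = DMSO without peptide and 100% = 100 nM NTR1 peptide.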 To be noted: agonist mode, measured here: cell count, cytotoxicity flag, at 20 µM.
Assay [2] deals with Neurotensin receptor type 1 (Homo sapiens) (UniProt P30989). Described as above. The conditions noted are these: agonist mode, at 20 µM, stronger effect = higher value.

In all, about 330,000 compounds went through this assay and about 560 (0.17%) were called active.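 The calls were made as follows: active = activation at or above 40% of the spot to cytoplasm intensity ratio, with at least 20 cells analyzed; inconclusive = wells under 20 cells, flagged as cytotoxic or low count; inactive = the rest.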 The full list was thinned out, with actives kept by preference.

Sequence of Neurotensin receptor type 1 (Homo sapiens) (P30989 whole entry, looked up): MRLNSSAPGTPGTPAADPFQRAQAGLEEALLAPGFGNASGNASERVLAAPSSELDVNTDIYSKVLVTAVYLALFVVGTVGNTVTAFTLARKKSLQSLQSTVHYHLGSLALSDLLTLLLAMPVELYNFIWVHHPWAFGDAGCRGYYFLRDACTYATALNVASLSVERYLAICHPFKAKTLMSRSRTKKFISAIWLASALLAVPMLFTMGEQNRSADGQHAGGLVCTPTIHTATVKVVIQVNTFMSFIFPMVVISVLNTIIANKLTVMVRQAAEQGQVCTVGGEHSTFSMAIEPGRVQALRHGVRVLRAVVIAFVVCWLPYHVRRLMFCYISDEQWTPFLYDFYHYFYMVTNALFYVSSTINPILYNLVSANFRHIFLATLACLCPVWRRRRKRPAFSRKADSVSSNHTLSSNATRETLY

In assay [1], `Nc1c(C(=O)Nc2ccc3c(c2)OCCO3)nnn1Cc1ccccc1` yielded a cell count of 53 cells. In addition, the activation in assay [2] was 0.3% (inactive).

In the case of `COc1ccccc1C(=O)Nn1cnnc1`, the cell count in assay [1] stood at 66 cells. Moreover, the activation in assay [2] was -0.3% (inactive).

For the compound `CCCCC[C@@H]1C=C(C(=O)O)[C@H](c2ccc(C#N)cc2)N1S(=O)(=O)c1ccc(C)cc1`, the cell count in assay [1] came to 52 cells. Besides, in assay [2], the activation is 7.1% (inactive).

Take `CCN(CCNC(=O)C1=C(C)C(=O)OC12CCC(C)CC2)c1ccccc1` (configuration not stated): the cell count in assay [1] amounted to 64 cells. In addition, in assay [2], the activation was 3.9% (inactive).

Regarding `Cc1cc(C)c(NC(=O)C[N+](C)(C)CC(O)COc2cccc3ccccc23)c(C)c1` (configuration not stated), in assay [1], the cell count worked out at 43 cells. In addition, the activation in assay [2] is -1.1% (inactive).

For `Cc1ccccc1C(=O)Nc1cccc(-c2nnc(SCC(=O)O)n2C)c1`, the cell count in assay [1] came to 57 cells. Also, the activation in assay [2] is 1.7% (inactive).

`O=C(Nc1cc(Cl)ccc1N1CCOCC1)c1ccc(N2CCCC2=O)cc1`: the cell count in assay [1] was 53 cells. Besides, the activation in assay [2] was -1.6% (inactive).

`O=C(CN1CCCSc2ccccc21)N1CCN(S(=O)(=O)c2ccccc2)CC1` returned a cell count in assay [1] of 62 cells. Also, the activation in assay [2] was 0% (inactive).

With `Cc1ccc2nc3c(cc(C(=O)NCCc4ccccc4)c(=N)n3CC3CCCO3)c(=O)n2c1` (configuration not stated), the cell count in assay [1] worked out at 47 cells. For the same compound, the activation in assay [2] is 0.1% (inactive).

In the case of `O=C(CCc1ccccc1Cl)Nc1ccc(S(=O)(=O)Nc2nccs2)cc1`, the cell count in assay [1] amounted to 42 cells. Besides, the activation in assay [2] is 1.9% (inactive).

`O=C(Oc1ccccc1C(=S)N1CCCCC1)c1cc([N+](=O)[O-])cc([N+](=O)[O-])c1` had a cell count in assay [1] of 41 cells. For the same compound, the activation in assay [2] is 0.8% (inactive).

As for `O=C(/C=C/c1ccc(Cl)cc1Cl)c1cccnc1`, the cell count in assay [1] was 71 cells. In assay [2], the activation was 29.2% (inactive).

On to `CCOc1ccc2sc(NS(=O)(=O)c3ccc(N)cc3)nc2c1`, for which the cell count in assay [1] came out at 62 cells. Further, the activation in assay [2] was 2.8% (inactive).

Compound `O=C(Nc1ccncc1)c1ccc(Cl)c([N+](=O)[O-])c1` gave a cell count in assay [1] of 85 cells. Further, the activation in assay [2] was -0.2% (inactive).

Take `CC(C)(CNC(=O)Cc1ccc(Cl)cc1Cl)N1CCOCC1`: the cell count in assay [1] was determined as 59 cells. Also, the activation in assay [2] was -2.3% (inactive).

In assay [1], `COc1ccc(C(C(=O)NC2CCCCC2)N(C(=O)CCl)c2ccccc2Cl)cc1` (configuration not stated) had a cell count of 35 cells. The activation in assay [2] is 7.8% (inactive).

As to `CCOCCCNC(=S)Nc1ccc2nc(N3CCN(CC)CC3)cc(C)c2c1`, in assay [1], the cell count came to 73 cells. In addition, the activation in assay [2] was -2% (inactive).

For `CCC(C)Sc1nc2c(c(=O)[nH]c(=O)n2C)n1CC(O)COc1cccc2ccccc12` (configuration not stated), in assay [1], the cell count worked out at 51 cells. For the same compound, the activation in assay [2] is 4.1% (inactive).

In the case of `CCOC(=O)c1cnc2c(c(C)nn2CC)c1Cl`, in assay [1], the cell count worked out at 47 cells. The activation in assay [2] is 2.2% (inactive).

`O=C(COC(=O)C1CC2C=CC1C2)Nc1ccccc1` (configuration not stated) had a cell count in assay [1] of 55 cells. The activation in assay [2] is -0.8% (inactive).

Compound `CCN(C(=O)CSc1ncnc2c1cnn2-c1ccccc1)C1CCS(=O)(=O)C1` (configuration not stated) showed a cell count in assay [1] of 39 cells. In addition, the activation in assay [2] was -0.3% (inactive).

In turn, `Cc1ccc(C(C)NC(=O)Cn2nc(C)c([N+](=O)[O-])c2C)cc1` (configuration not stated) showed a cell count in assay [1] of 54 cells. In assay [2], the activation is 3.1% (inactive).

The compound `C#CCCOC(=O)N1C2=NC(C(=O)OC)=C(C(=O)OC)[C@@H]3N(C)c4ccc(OC)cc4[C@]23C[C@H]1C(=O)OC` had a cell count in assay [1] of 67 cells. Also, in assay [2], the activation was 1.9% (inactive).

`COc1ccc(OC)c(S(=O)(=O)n2c([N+](=O)[O-])cnc2C)c1` showed a cell count in assay [1] of 68 cells. The activation in assay [2] is 0.5% (inactive).

In turn, `Cc1cc(S(=O)(=O)NCc2ccccn2)c(Cl)cc1Cl` returned a cell count in assay [1] of 75 cells. Further, the activation in assay [2] is 0.3% (inactive).

For `CC(C)(C)c1nnc(N/N=C/c2ccc(O)cc2)n(N)c1=O`, the cell count in assay [1] was determined as 60 cells. For the same compound, the activation in assay [2] is 1.1% (inactive).

As to `COC(c1ccccc1)c1nnc(CCC(=O)N2CCN(CCOc3ccccc3)CC2)o1` (configuration not stated), the cell count in assay [1] was 37 cells. For the same compound, the activation in assay [2] is 0.7% (inactive).

Consider `COc1ccc([C@H]2CC(=O)C=C(c3ccc(C)cc3)C2)cc1`, for which, in assay [1], the cell count was found to be 62 cells. Also, the activation in assay [2] was 3.1% (inactive).

Consider `COc1ccccc1NC(=O)C1CCN(C(=O)c2ccc(C(C)(C)C)cc2)CC1`, for which, in assay [1], the cell count came out at 46 cells. Further, in assay [2], the activation is -0.5% (inactive).

With `CCCCCCCCCCOC(=O)Cn1c(COc2cccc(OC)c2)[n+](C)c2ccccc21`, the cell count in assay [1] worked out at 71 cells. Moreover, the activation in assay [2] is 69.3% (active).

In assay [1], `CC(C)CC1(C(=O)NCc2ccccn2)C=CCN1C(=O)c1ccccc1` (configuration not stated) returned a cell count of 56 cells. In assay [2], the activation was -0.1% (inactive).

`COc1ccc(OC)c(NC(=O)c2cnn(-c3ccccc3Cl)c2NC(=O)c2ccco2)c1` displayed a cell count in assay [1] of 62 cells. In addition, the activation in assay [2] was 4.9% (inactive).

For the compound `CC(OC(=O)CN1C(=O)COc2ccccc21)C(=O)NCc1ccc(F)cc1` (configuration not stated), the cell count in assay [1] came out at 51 cells. Moreover, the activation in assay [2] is 0.8% (inactive).

Compound `CCC/C(C)=N\Nc1nc2c(c(=O)n(C)c(=O)n2C)n1C` showed a cell count in assay [1] of 58 cells. For the same compound, in assay [2], the activation was 0.3% (inactive).

In assay [1], `CCOc1ccc(C(C)C)cc1S(=O)(=O)n1nc(C)cc1C` displayed a cell count of 43 cells. The activation in assay [2] is 0.1% (inactive).

In assay [1], `CC(C)Cn1c(CCC(=O)O)ccc1-c1cccs1` came in with a cell count of 50 cells. The activation in assay [2] was -0.5% (inactive).

In assay [1], `CCOc1ccc(NC(=O)N2CC=C(n3c(=O)[nH]c4ccccc43)CC2)cc1` gave a cell count of 42 cells. In assay [2], the activation is 0.4% (inactive).

On to `O=C(Nc1ccc(F)c([N+](=O)[O-])c1)C1CCCO1` (configuration not stated), for which, in assay [1], the cell count came to 58 cells. The activation in assay [2] is -0.8% (inactive).

`O=C(CCNS(=O)(=O)c1cccs1)N1CCN(c2ccc(F)cc2)CC1` yielded a cell count in assay [1] of 42 cells. In addition, the activation in assay [2] is -0.5% (inactive).

The compound `Cc1cc(/C=C2/SC(=O)N(CC(=O)OC(C)C)C2=O)c(C)n1C` returned a cell count in assay [1] of 60 cells. Besides, the activation in assay [2] was 0.9% (inactive).

`CC1=C(C(=O)Nc2ccccc2)C(c2cccs2)C(C#N)=C(SCC#N)N1` (configuration not stated) came in with a cell count in assay [1] of 63 cells. Moreover, the activation in assay [2] is 0.8% (inactive).

`CCOC(=O)CSC1=C(C#N)C(c2ccco2)C(C(=O)OCc2ccccc2)=C(C)N1` (configuration not stated): the cell count in assay [1] stood at 51 cells. Also, the activation in assay [2] was 41.1% (active).

The compound `CC1=C(C(=O)OCc2ccccc2)C(c2ccco2)n2ncnc2N1` (configuration not stated) had a cell count in assay [1] of 52 cells. In assay [2], the activation was -3.8% (inactive).

`CCn1c(Cc2cccs2)nnc1SCC(=O)c1ccc(C)cc1` gave a cell count in assay [1] of 56 cells. Further, the activation in assay [2] was 0.5% (inactive).

In assay [1], `O=C1C2N=NN(CC(=O)N3N=C(c4cccc5ccccc45)CC3c3ccccc3)C2C(=O)N1c1ccccc1` (configuration not stated) came in with a cell count of 87 cells. Further, the activation in assay [2] is 2.9% (inactive).

In the case of `O=C(Cn1ncc(N2CCCC2)c(Br)c1=O)c1ccc(Cl)cc1`, in assay [1], the cell count was found to be 53 cells. Also, in assay [2], the activation was 2.8% (inactive).

Turning to `O=C(CS(=O)(=O)c1ccc(C(F)(F)F)cn1)NNC(=O)c1ccccc1`, in assay [1], the cell count came to 55 cells. The activation in assay [2] was -1% (inactive).

The compound `O=C(OCC(O)C(O)COC(=O)c1ccccc1)c1ccccc1` (configuration not stated) registered a cell count in assay [1] of 68 cells. For the same compound, the activation in assay [2] is 0% (inactive).

With `O=C(OCC(=O)N1CCCC1=O)c1cc(S(=O)(=O)N2CCOCC2)ccc1Cl`, the cell count in assay [1] came out at 45 cells. Also, the activation in assay [2] is -0.7% (inactive).

As for `O=C(/C=C/c1ccc(Cl)c([N+](=O)[O-])c1)c1cccnc1`, in assay [1], the cell count is 51 cells. Also, in assay [2], the activation is 50% (active).

`Cc1ccc(NC(=O)[C@H](Cc2ccccc2)NC(=O)C2CCNCC2)cc1`: the cell count in assay [1] worked out at 66 cells. Also, the activation in assay [2] was -0.1% (inactive).

Source of the values: PubChem BioAssay AID493036 (Sanford-Burnham Center for Chemical Genomics, 2011).
